We go through 107 sequences from PubChem BioAssay AID1508600 (Functional Genomics Laboratory (NCATS/FGL), 2020).

The campaign covered roughly 53,000 sequences. About 3,700 (7%) were called active.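 How the source made its calls: active means gene knockdowns whose robust z-score for IL-1 alpha signal is at least 2 or at most -2, so actives lie on both sides; inactive means the rest.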 The entries come from a sample that favours actives as a whole.

A short description of this assay: Components of the Cytosolic LPS Sensing Pathway: Gene Identification via Genome-wide siRNA Screen.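 Further: robust z of the log signal after scaling to non-targeting control siRNA wells of the plate.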 Conditions: RAW264.7 macrophages, IL-1a HTRF, actives lie on both sides, screened at 100 nM (by protocol), cells primed 5 h with Pam3CSK4 first. The method, boiled down: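 Using IL-1a HTRF as read-out, the screen measured release from RAW264.7 cells after 48h siRNA knockdown (100 nM), 5 h Pam3CSK4 priming and 24 h cytosolic LipidA. Values were expressed relative to negative-control wells as robust z-scores.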
For orientation: In TR-FRET formats the signal depends on donor and acceptor labels being close together.
For the sequence GGUUCUUGCUGAGAGCAUGTT against Rft1, the z-score was 0.943 (inactive).

Consider GCAAGUCGUAAGCCUCAGGTT against Mrps10, for which the z-score was 0.533 (inactive).

On to GCGACAAAGCUCGUUAUGATT against Hmgb2, for which the z-score was -2.3 (active).

Take GGGAAAGGAUUCAAUUAAGTT against Lratd2: the z-score was 0.0415 (inactive).

For GGAGCGAUCUGAAAAUUUGTT against Rasip1, the z-score was -0.365 (inactive).

For GGUUAGCCAGCUGAAUCAATT against Cxxc4, the z-score is 1.89 (inactive).

For the sequence GGUGAUGGAAAUAAACUACTT against Dhrs7b, the z-score is 1.44 (inactive).

In the case of GGGAUUGGAAGAGAAAUGGTT against Hsd11b1, the z-score is 0.362 (inactive).

On to GGAGAUAAAUCCUUUGCAUTT against Zfp119a, for which the z-score is 1.74 (inactive).

For GGUGCAAUCAAAUGGAAUUTT against Nrf1, the z-score is 3.75 (active).

Consider CCAAGUUAGUCUGCGUAUUTT against Zfp979, for which the z-score was -0.52 (inactive).

Regarding CGUAGACUUAACCUACAAATT against Dync2h1, the z-score is 1.88 (inactive).

Turning to GGCCAACUCACCUUUCUAGTT against D630023F18Rik, the z-score was 1.84 (inactive).

GGCUUUCUUUGCCAUGACCTT against Copg1: the z-score was -2.93 (active).

Consider GGAUGAGAACAACUCUGCUTT against Lrtm2, for which the z-score is 0.439 (inactive).

On to GGUCCAUGGGUAAGAGGAUTT against Vmn1r43, for which the z-score was 1.2 (inactive).

With GCCUGGUAGUUAGUCAGAATT against Klf11, the z-score is 2.4 (active).

As to GCUAAGACACGAUAAACUUTT against Yes1, the z-score is 1.34 (inactive).

Regarding CCCAGCUUUUCAACUUGCUTT against Tmc4, the z-score is -1.19 (inactive).

Take GGAACACUGGAAGAAAGAUTT against Arhgap35: the z-score is -1.21 (inactive).

Turning to GGUAGACUCUAGAUUAAGATT against Srrm2, the z-score is -0.58 (inactive).

As to GGAGUGGGAGAAGAUGGAATT against Mbd4, the z-score is 2.17 (active).

For the sequence GGCUUAUUAUCAGGAAAUGTT against Plcz1, the z-score is -1.32 (inactive).

For the sequence GGAGAAGGGCUUUUCUGUUTT against Gbp5, the z-score is -0.729 (inactive).

Consider GGAGCUAGUAUGUUCAACATT against Ubqln1, for which the z-score was -0.942 (inactive).

For the sequence CGACACACCUAGCUAAACCTT against Dgkeos, the z-score was -1.98 (inactive).

With CGUGGUAGUGAAAAUUGAGTT against Xbp1, the z-score is 0.282 (inactive).

On to GGAAUAAUCAAGCUAGGGATT against Satb2, for which the z-score is -2.2 (active).

As to GGUAUACCAAGAAGCUAAGTT against Kctd14, the z-score is -0.855 (inactive).

For GGCUUUCAAGAUUCAGUGATT against Gsta1, the z-score was 0.103 (inactive).

Consider “GGUGCAACACUCUCUAUUUTT against Afap1l1”, for which the z-score is 0.963 (inactive).

Regarding GCUAUGAAGAAAAAUCGGATT against Mettl21e, the z-score is 0.362 (inactive).

As to GGAGUUUGGUAAAAUUGACTT against Dhrs7, the z-score is -1.7 (inactive).

CCAAUCGGUGAUCAAGAAATT against Tfap2e: the z-score is -0.525 (inactive).

As for GGUUCACAGUAACCAUUGGTT against Zc3h18, the z-score is -2.45 (active).

With CGUGAAGAUUCUUAAGGCGTT against Ppil1, the z-score was 0.716 (inactive).

As for GGCAAUGUCUUCUCCAAUATT against Dedd, the z-score was -0.652 (inactive).

As for CCCUCAUUCUCUAGCGUGATT against H2-K1, the z-score was -1.07 (inactive).

For GGACAACUUUGAGGAGAUGTT against Tubg2, the z-score was 3.23 (active).

“GCCUGUUAUAUGUGGCCUUTT against Olfr1352”: the z-score was 0.673 (inactive).

Regarding GGCAUGAAUACAUCACAGCTT against Vmn1r220, the z-score was -0.808 (inactive).

For GGACUGUGAUUGUUUCAGATT against Mep1a, the z-score is -0.0817 (inactive).

For GCCACGUCUAAGUAUCAUUTT against Col6a1, the z-score is -0.377 (inactive).

As for GGUCACGUCAGCAAAGCAATT against B930095G15Rik, the z-score was -2.73 (active).

In the case of GGUCUGUAUGAAGACAUUATT against Pdss1, the z-score is -1.16 (inactive).

For the sequence GGAGAUUGGGAUCAAAGCCTT against Mthfd1, the z-score was -1.56 (inactive).

As to GCUUGUAAAUGGAACGACATT against 0610012G03Rik, the z-score was -0.69 (inactive).

Consider GGGACCCUACAAAAUCAUUTT against Ganab, for which the z-score is 0.467 (inactive).

On to GGGCUACAAGAAAAAGUAUTT against Krt85, for which the z-score was 2.69 (active).

For GGAUGCUGAUUUAAAGACUTT against Rai14, the z-score was 1.69 (inactive).

Turning to CCUGGCUAUUGGUGAGUGATT against Slc30a3, the z-score was 1.9 (inactive).

As for GGAGCCUAUCGCUUUACUCTT against Vps16, the z-score was 1.18 (inactive).

AUGGAAAAAGUGCACAAUCTT against Olfr1061: the z-score was 2.34 (active).

Take GGUGGUAACCAAUCAUUACTT against Cd200r1: the z-score is -0.296 (inactive).

On to GGAAUUUUCUGGAAAUCCATT against Tctn2, for which the z-score is -0.111 (inactive).

For the sequence GCUCCAGAAUAUAUUGUUCTT against Arfgap3, the z-score was 1.39 (inactive).

Consider GGUUUAAGAAUGAAGUGGATT against Mtmr3, for which the z-score was -1.18 (inactive).

With GGAAGUAAAGAGGAUCUCATT against Vat1l, the z-score is -0.678 (inactive).

As to GGGUUUUGAAACAUGCAGGTT against Cd44, the z-score is -1.54 (inactive).

Consider CCGCCUCUUACCGAAGUUCTT against Mettl4, for which the z-score was 3.04 (active).

As to CCAUGGUUACCGUGUACUATT against Olfr1513, the z-score was -0.312 (inactive).

As for GGUAGAAAAAACACAAACGTT against Ppp2r3c, the z-score is 1.43 (inactive).

For the sequence GCGAUCAGCAAGCUAAGCCTT against Mettl2, the z-score was 0.117 (inactive).

Take GCCCUUAGCUGCAUGAAUUTT against Laptm4b: the z-score is -0.661 (inactive).

On to GGCUUAAUGUUGCUUCAGATT against Aven, for which the z-score is -0.959 (inactive).

Take GGAUAUGUGAAAUGCAUUGTT against Asb9: the z-score was 0.219 (inactive).

Regarding GCCAUUACCCGGUAUAUGATT against Sesn1, the z-score is -1.96 (inactive).

With GGCAGUAAUAGGAGACCAUTT against Ces1d, the z-score was 2.76 (active).

GGCUUCCAUUACCAUGAUGTT against Olfr381: the z-score was -0.318 (inactive).

GGAACUCAGUCAGGACCAATT against Hnf4aos: the z-score is 0.954 (inactive).

As to CGGGCUGCUACGAAAAAGUTT against Tspan9, the z-score was 0.152 (inactive).

On to CCAUUUAAGUGUGUGUUAATT against Rbmx, for which the z-score is 0.475 (inactive).

On to GGUCCACUGAUUCUGAUAATT against Cyp4a31, for which the z-score was 1.79 (inactive).

Take “CCGAGUAAGUUUAACUAAGTT against Lrrc39”: the z-score was -0.501 (inactive).

As to GGAGGUGUUCAUUGAAGUCTT against Nudcd2, the z-score was -0.356 (inactive).

For the sequence CGGCAUUUGCUAAUGGUCGTT against Actl6a, the z-score was -2.79 (active).

Consider GGGAAACUCUCAGAUGAAGTT against Sh2d7, for which the z-score was -1.9 (inactive).

GGGAUACCAUCUUUAUGGCTT against Vwa3b: the z-score was -0.041 (inactive).

Consider CCGAUGACAAUCGGCCCUUTT against Gja8, for which the z-score was 0.74 (inactive).

For the sequence CCAGUUAAAAAGGUUCCAATT against Ccdc169, the z-score was 1.46 (inactive).

With GGGCCAAGGAAGAACUUCATT against Clec12a, the z-score was -0.655 (inactive).

As to GGUAUAUGUCACCAUACUCTT against Phxr2, the z-score was -1.99 (inactive).

Regarding CGCGAGCUCAGAAUACAUGTT against Btn1a1, the z-score was 2.5 (active).

Turning to GCCAUAGGCUCAUCUUUACTT against Ankib1, the z-score was -1.61 (inactive).

For CCUUCCUACCGGAGAAUGATT against Capn6, the z-score is -0.341 (inactive).

As to GCGGUCAACUGGAAACUAATT against Dnaja3, the z-score is 0.735 (inactive).

In the case of GCCUUGUAGACCAGUUCUATT against 9530085L02Rik, the z-score is 2.15 (active).

As for GGAAUUUCAAAGAGACAAATT against Cyfip1, the z-score is -0.423 (inactive).

On to GGAAAAUUCAUCCUUAGUATT against Wdr61, for which the z-score was -0.086 (inactive).

Regarding GGUGGCUGAAGAUGUGACUTT against Ttyh1, the z-score is -3.46 (active).

With GCAGAUCUUGUGAUUAAUGTT against Ildr1, the z-score is 0.882 (inactive).

On to GGAUAUUUCAGUUGGCGGGTT against Lama2, for which the z-score is -0.158 (inactive).

Take GGACACUAUGACGGAAGUATT against Apoe: the z-score was -1.13 (inactive).

GCCAUAGGAGUGAUUGGAUTT against E130018O15Rik: the z-score was -1.66 (inactive).

GCGUGGAAGGUCUGAACACTT against Arfgap3: the z-score is 4.18 (active).

On to GCUAUUUAUCACCAAGACATT against Plpp6, for which the z-score was -1.64 (inactive).

With GGAUCAUGAGAAUAUCAUCTT against P4hb, the z-score is 0.816 (inactive).

Regarding GGUCUGAAGAAGAUUCUGGTT against Unc45a, the z-score is 0.33 (inactive).

As for GGCCAAACAACUGGUGAAGTT against Nelfe, the z-score was -0.832 (inactive).

As for GGUUCACAGAUGAUACCUUTT against Rab18, the z-score is 4.59 (active).

In the case of GGGAGAGGACGACAUUUACTT against Otx2, the z-score is 0.645 (inactive).

Consider GGCAGAAUGGGAAAUGUAUTT against Htr7, for which the z-score was -0.841 (inactive).

As to “GCUUCAAUAACUGCGCAAGTT against Zkscan2”, the z-score was 0.547 (inactive).

As to GGCCUCAAUGCAGUAUCAATT against Shisal2b, the z-score was 0.773 (inactive).

Take CCUGCUUGCCAACACCAUATT against Slc39a13: the z-score is -2.2 (active).

With GCGAUGUGGACAGAAGUACTT against Cyba, the z-score was 1.01 (inactive).

GCGUGGAUUACAUUUCUCUTT against Depdc1a: the z-score was 0.392 (inactive).
